Data reported in PubChem BioAssay AID489038 (National Center for Advancing Translational Sciences (NCATS), 2010).
Results filed as inconclusive are left out. A call without a number means that no potency is given here. The source made the active and inactive calls. Calls follow the shape of the dose curve; as a rule, active = well fitted inhibition curve with a large enough effect; inconclusive = small, poorly fitted or top-dose-only effect, or effect the other way; inactive = no such curve, though single readings can be large or run the other way.

test: DHR3 selectivity assay for inhibitors of ROR gamma transcriptional activity; conditions: Drosophila S2 Gal4-DHR3 UAS-luciferase, 20 h; series mostly up to 92.2 µM
Source text: NIH Molecular Libraries Probe Production Network [MLPCN] NIH Chemical Genomics Center [NCGC] MLPCN Grant: R03 DA026211-01 Assay Provider: Dan Littman, New York University Assay Overview: The retinoic acid-related orphan receptor (ROR) gamma is a transcription factor that has a central role in the differentiation of Th17 cells, a subset of T helper cells that secrete the inflammatory cytokines IL-17A, IL-17F, and IL-22. Th17 cells have been implicated in graft versus host disease, autoimmune disease and asthma. RORgamma is induced in naive T helper cells in the presence of TGF-beta combined with IL-6, IL-21, or IL-23, and thereafter directs the expression of the Th17 lineage cytokines. To identify […] inhibitors, a Drosophila Schneider cell line was stably transfected with two vectors: a gene expressing a fusion of the Gal4 DNA binding domain and the transactivation domain of the Drosophila Hormone Receptor 3 (DHR3), under the control of the metallothionine promoter and a Photinus luciferase reporter regulated by the Gal4 binding site enhancer, UAS. […] Small molecule inhibitors that inhibit components common to the RORgamma and DHR3 assays, such as proteins that interact with general nuclear hormone receptors, will be active in both assays and thus scored as nonselective.
Assay Protocol Summary: For screening, 600 cells in 4 uL/well were dispensed into white solid 1536-well plates (Grenier) using a solenoid-based dispenser. Following transfer of 23 nL compound or DMSO vehicle by a pin tool, the plates were incubated 1 hr at ambient temperature, and 1 uL/well copper sulfate (700 uM final concentration) was added. The plates were centrifuged 15 s at 1000 RPM and incubated 20 hr at ambient temperature. After addition of 1.5 uL Photinus luciferase detection reagent, the plates were incubated 10 min at ambient temperature and then read by an ViewLux (Perkin Elmer) to detect luminescence.
Potency is read from the fitted curve at half-maximal effect.

| SMILES | Potency |
| --- | --- |
| COc1cc(O)c(C(CC(=O)NCc2ccccc2)c2ccc3c(c2)OCO3)c(OC)c1 (configuration not stated) | inactive |
| COc1cc(O)c(C(CC(=O)N2CCC(C)CC2)c2ccc3c(c2)OCO3)c(OC)c1 (configuration not stated) | inactive |
| COc1ccccc1CNC(=O)[C@@H](NC(=O)C1CCN(C(=O)[C@@H]2CCCN2C(=O)OC(C)(C)C)CC1)C(C)C | inactive |
| COc1ccccc1C(CC(=O)N1CCCC(C)C1)c1ccccc1 (configuration not stated) | inactive |
| CCOC(=O)C1CCN(CC(=O)Nc2cc(C)nn2-c2nc3ccccc3s2)CC1 | 7.24 µM (active) |
| COc1cc(O)c(C(CC(=O)NC2CCCc3ccccc32)c2ccc3c(c2)OCO3)c(OC)c1 (configuration not stated) | inactive |
| CCOC(=O)Cn1c(CN2CCc3ccccc3C2)nc2c1c(=O)n(C)c(=O)n2C | 6.45 µM (active) |
| COc1cc(OC)c(C(CC(=O)N2CCCC(C)C2)c2ccc3c(c2)OCO3)c(OCc2ccccc2)c1 (configuration not stated) | 14.4 µM (active) |
| COc1cc(O)c(C(CC(=O)N2CCCC(C(C)C)C2)c2ccc3c(c2)OCO3)c(OC)c1 (configuration not stated) | inactive |
| COC(=O)c1ccc(OCC(=O)c2ccc(O)cc2O)cc1 | 0.363 µM (active) |
| Cc1cc(C)c2[nH]c(C(=O)Nc3ccc4c(c3)OCO4)cc2c1 | 0.204 µM (active) |
| Cc1cc(C)c2sc(NC(=O)c3ccc(N4C(=O)CCC4=O)cc3)nc2c1 | 0.102 µM (active) |
| COc1cc(O)c(C(CC(=O)N2CCCC(c3nc4ccccc4o3)C2)c2ccc3c(c2)OCO3)c(OC)c1 (configuration not stated) | inactive |
| COc1cc(O)c(C(CC(=O)N2CCC(c3ccccc3)CC2)c2ccc3c(c2)OCO3)c(OC)c1 (configuration not stated) | inactive |
| COc1cc(O)c(C(CC(=O)N2CCCC(C(=O)c3ccccc3)C2)c2ccc3c(c2)OCO3)c(OC)c1 (configuration not stated) | inactive |
| COc1ccc(C(CC(=O)N2CCCC(C)C2)c2c(O)cc(OC)cc2OC)c(OC)c1 (configuration not stated) | inactive |
| CCOC(=O)c1sc(NC(=O)c2ccc(S(=O)(=O)N(C)C)cc2)nc1C | 0.0457 µM (active) |
| COc1ccc(-c2c[n+]3c(n2-c2ccc(C)cc2)CCCCC3)cc1 | 8.12 µM (active) |
| CC1CCCN(C(=O)CC(c2ccc3c(c2)OCO3)c2cc(C(C)C)ccc2O)C1 (configuration not stated) | inactive |
| CCC1(CC)CCN(C(=O)CC(c2ccc3c(c2)OCO3)c2c(O)cc(OC)cc2OC)C1 (configuration not stated) | inactive |
| Cc1ccc(C)c(C(CC(=O)N2CCCC(C)C2)c2ccc3c(c2)OCO3)c1O (configuration not stated) | inactive |
| COc1cc(O)c(C(CC(=O)N2CCCC(C)C2)c2ccc(-c3ccccc3)cc2)c(OC)c1 (configuration not stated) | inactive |
